High-throughput results: PubChem, National Center for Advancing Translational Sciences (NCATS)
An excerpt weighted towards active compounds, which were near 4.7% of everything screened.
TRHR PAM = TRH receptor (human) allosteric enhancement | P34981 | TRHR cells, fluo-8 calcium fluorescence, EC20 TRH enhancement | enhancement, % at 2 µM | 0.66% of 360,000 active | AID 493056; in the data active = enhancement above about 30%; also: 0% is about no effect
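TRHR-expressing cells loaded with fluo-8 calcium dye were read kinetically (ex 480/em 530) during compound addition, then stimulated with an EC20 of TRH (10 nM final). Enhancement of the Gq-mediated intracellular calcium response was scored.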
D1 potentiator = human D1 dopamine receptor positive modulation; 0.036% of 360,000 active; potentiation, % at 10 µM; HEK293 TREx D1 cells, calcium flux, dopamine EC20 potentiation; in the data active = potentiation above about 30%; also: 0% is about no effect
Target sequence (P21728 whole entry, looked up): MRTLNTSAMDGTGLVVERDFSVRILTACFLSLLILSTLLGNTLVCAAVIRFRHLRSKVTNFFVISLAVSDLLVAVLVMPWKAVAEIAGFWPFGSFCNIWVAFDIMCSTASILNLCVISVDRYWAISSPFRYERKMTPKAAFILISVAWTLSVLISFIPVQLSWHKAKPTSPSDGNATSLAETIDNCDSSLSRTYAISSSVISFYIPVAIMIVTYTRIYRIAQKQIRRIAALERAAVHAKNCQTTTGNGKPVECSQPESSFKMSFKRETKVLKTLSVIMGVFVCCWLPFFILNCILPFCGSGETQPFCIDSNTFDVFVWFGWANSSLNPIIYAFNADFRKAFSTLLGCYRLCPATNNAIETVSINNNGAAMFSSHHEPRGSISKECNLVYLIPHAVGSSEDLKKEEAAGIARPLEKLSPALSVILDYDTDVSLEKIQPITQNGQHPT
D1 antagonist = blocks dopamine activation of the human D1 receptor. P21728. HEK293 TREx D1 cells, calcium flux, dopamine EC80; active compounds read low. activity change, negative = inhibition, % at 10 µM. 3.2% of 360,000 active; in the data active = activity change below about -30%; also: % is scaled to controls: 0 for no effect and ±100 for the full control effect
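Calcium flux readout: force-coupled, inducible Hek293 Trex D1 line, cells induced overnight at 30 C with tetracycline, dye-loaded 30–90 min at RT. Antagonism scored against EC80 dopamine challenge given 180 s after compound.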
TRHR agonist = activates the human TRH receptor. 0.18% of 360,000 active. TRHR cells, calcium flux fluo-8, FDSS agonist mode. activation, % at 2 µM; also: 0% is about no effect
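Read-out: compound-evoked intracellular calcium rise in TRHR cells, fluo-8 dye, kinetic FDSS fluorescence at 1 s/cycle following a 10-cycle baseline. Cells cultured overnight before dye loading (30 min–1.5 h, RT).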
D1 ag = activates the human D1 dopamine receptor. HEK293 T-REx D1 cells, calcium flux, agonist mode. activation, % at 2 µM. 1% of 360,000 active. AID 504660; also: 0% is about no effect
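Tetracycline-induced HEK293 TREx D1 cells, force-coupled to calcium signalling, were dye-loaded with a no-wash calcium kit. Compound was pin-added after a 10 s baseline. Fluorescence was read kinetically at 1 cycle/s for 180 s, with calcium rises flagged as agonism.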
* hit, by the source's call; · = no result shown; ! = not confirmed by another sample. Rule as the data show it, unless noted: active = activation above about 30%; inactive = the rest.

SMILES	TRHR PAM	D1 potentiator	D1 antagonist	TRHR agonist	D1 ag
CN(C)CCNC(=O)C(=O)NCC(c1cccnc1)N1CCN(c2ccc(F)cc2)CC1 (stereo not drawn)	-6.2	2.6	-2.3	-0.2	-1.2
COC(=O)C1=NN(c2cccc(C)c2)C2C(=O)N(c3ccccc3OC)C(=O)C12 (stereo not drawn)	0.3	-2.5	7.1	1.0	4.4
COC(=O)c1cc2oc(C)cc2n1Cc1c(C)cc(C)cc1C	0.1	2.0	11.8	-0.1	1.3
CCOC(=O)c1c(S(=O)(=O)N2CCCC(C(=O)Nc3cc(C)ccn3)C2)c(C)n(C)c1C (stereo not drawn)	-4.2	-1.6	-33.3*	-0.5	1.1
COc1cc(/C=C2\NC(=S)N(C)C2=O)ccc1O	-1.1	-1.9	-4.7	10.2	16.2
Cc1cccc(NC(=O)c2c(Br)sc3c2CCCC3)c1	-9.5	-1.5	-27.2	-0.3	0.4
O=C(COC(=O)Cc1cccc(F)c1)NCCc1ccccc1	-5.4	-3.9	-67.6*	-1.1	0.7
CCOC(=O)CN1C(=O)N(CC(=O)OCC)C(c2ccccc2)(c2ccccc2)C1=O	0.5	5.2	3.4	-0.4	1.0
NC1=NC2(CCCCC2)N=C(Nc2ccc(F)cc2F)N1	21.3	-10.2	2.2	-0.2	-0.7
Cc1nonc1C(=O)N1CCCC(Nc2ccc(C(C)C)cc2)C1 (stereo not drawn)	-3.0	-7.8	-9.8	0.5	0.2
CSc1ccccc1OC1CCN(Cc2ccccc2)CC1	12.7	-8.1	-87.9*	-0.2	15.2
O=C(NCc1cccnc1)C1CC(c2ccc(F)cc2)=NO1 (stereo not drawn)	-1.8	-6.0	-30.5*	0.3	3.4
CCC(=O)N1CCc2cc(S(=O)(=O)NCCC(=O)NCc3ccc(F)cc3)ccc21	-5.8	-2.2	-19.6	-0.5	-0.4
COc1ccccc1CNC(=O)CSc1ncc2c(n1)-c1ccc(Cl)cc1N(Cc1ccccc1)S2(=O)=O	-0.5	-1.7	1.0	-0.8	0.3
CCOC(=O)c1ccccc1NC(=O)COC(=O)C(CC(C)C)NC(N)=O (stereo not drawn)	40.5*	-2.1	-1.9	-0.8	1.5
Cc1noc2ncnc(N3CCN(c4cccc(Cl)c4)CC3)c12	-2.8	0.8	-33.9*	0.4	3.9
COc1ccc(OC)c(NC(=O)COC(=O)c2ccc(S(=O)(=O)N3CCOCC3)cc2)c1	11.3	14.4	-51.4*	-0.8	1.5
COc1ccc(NC(=O)CN2C(=O)C(C)(C)c3ccccc32)cc1Cl	-0.5	-0.6	-50.2*	0.2	4.0
CC(C)(C)N(Cc1ccccc1)C(=O)COC(=O)c1ccccc1SCC(=O)N1CCCC1	-1.1	-5.5	-37.6*	0.2	0.0
CCOC(=O)c1cnc2c(C)cc(C)cc2c1Nc1ccccc1OCC	-3.6	0.8	-17.5	0.4	1.4
CCOC(=O)c1cc(S(=O)(=O)NCc2ccc(F)cc2)[nH]n1	2.6	-1.9	-20.5	-0.6	3.3
O=C(OCC(=O)N(CCc1ccccc1)Cc1ccccc1)c1ccccc1NCCO	-12.2	-6.8	-16.8	0.3	2.7
COc1cc(CNCCO)cc(Cl)c1OCc1ccc(Cl)cc1Cl	10.8	7.9	-2.9	12.0	154.3*
COc1ccc(Nc2nc(-c3sc(C)nc3C)cs2)c(OC)c1	-7.7	-18.2	-43.5*	-1.7	1.6
COc1ccc(CCNC(=O)c2ccc3c(c2)N(Cc2ccccc2F)C(=O)c2ccccc2S3=O)cc1OC (stereo not drawn)	9.9	1.9	7.9	-0.3	0.7
SMILES	TRHR PAM	D1 potentiator	D1 antagonist	TRHR agonist	D1 ag
COc1cccc(C(=O)N/N=C(/c2ccccc2)c2ccccn2)c1	-8.1	-1.8	-62.2*	-0.2	3.5
Cc1ccc(S(=O)(=O)CC(=O)c2ccccc2)cc1	-0.1	-2.4	-2.1	0.6	3.0
Cc1ccc(C2CC(c3ccco3)=NN2S(C)(=O)=O)cc1 (stereo not drawn)	0.1	-3.1	-35.1*	-0.6	1.0
O=C(O)c1cn(-c2ccc(F)cc2)c2cc(Cl)c(F)cc2c1=O	-0.1	4.1	-3.7	0.5	1.7
CCN1CCN(c2ccc(S(=O)(=O)N3CCCCC3)cc2NC(=O)/C=C/c2cc(OC)ccc2OC)CC1	30.0*	-9.6	2.2	0.6	4.3
CCOC(=O)CC(NC(=O)Cn1nnc(-c2ccccc2C)n1)c1ccc(OC)cc1 (stereo not drawn)	-0.9	-8.7	-19.0	1.3	31.4*!
CCN1CCC(N(Cc2cccc(OC)c2)C(=O)Nc2cccc(C(F)(F)F)c2)CC1	0.9	-0.9	-4.1	0.7	27.0
COc1ccc(/C=N\NC(=O)c2sccc2C)cc1Cn1nc(C)cc1C	-1.5	0.8	17.1	2.6	0.6
CCOc1cccc2sc(N(CCN(C)C)C(=O)c3cc4ccccc4cc3OC)nc12	8.3	6.0	-70.4*	-0.4	32.8*
CC(c1ccccc1C(O)(c1ccccc1)c1ccccc1)N(C)C (stereo not drawn)	-3.6	-2.6	-38.9*	10.7	99.9*
O=C(CN1CCN(C2CCCCC2)CC1)c1c[nH]c2ccccc12	1.8	-0.9	-10.6	0.9	6.8
CCOC(=O)c1c(C)[nH]c(C)c1S(=O)(=O)N1CCCC(C(=O)NCc2ccc(C)cc2)C1 (stereo not drawn)	-1.9	-3.2	-2.5	-0.5	1.4
Cc1ccc(OCCC(=O)Nc2ccc3c(c2)OCO3)cc1	3.7	-1.3	6.4	0.8	0.8
COc1ccccc1CN(C)C(=O)c1ccc(COc2ccccc2)cc1	-11.6	-4.3	-4.3	-1.5	10.9
Cc1ccc(NC(=O)c2ccc3[nH]c(=O)c(=O)[nH]c3c2)nc1	-1.7	-2.5	12.5	0.6	2.4
CC(C)(C)c1cc(C(=O)NCc2ccccc2)ccn1	-4.4	5.6	-32.1*	0.3	6.8
Cc1nc(Nc2ccccc2)sc1C(=O)Nc1ccccc1	9.3	-2.6	2.1	-0.1	1.6
O=C(COc1ccc(Cl)cc1)Nc1ccccc1C(=O)NCc1cccnc1	-4.0	2.9	17.2	-0.8	87.7*
CC1CCN(CCOCCOc2ccc(Br)cc2Cl)CC1	-3.1	-18.1	-33.4*	1.1	13.1
CCc1ccc(NC(=O)Cn2c(=O)n(Cc3nc(-c4ccccc4)no3)c(=O)c3cc4c(cc32)OCO4)cc1	1.3	-3.1	-26.0	0.8	2.4
CCN1CCN(Cc2ccc(OCc3ccccc3)c(OC)c2)CC1	18.5	-3.5	7.3	2.1	0.9
CN1CCN(S(=O)(=O)c2cccc(C(=O)N(C)Cc3cccs3)c2)CC1	-5.7	·	-46.5*	-0.5	2.8
CCOC(=O)N1CCC(NC(=O)c2ccc3c(c2)N(Cc2ccccc2)C(=O)c2ccccc2S3=O)CC1 (stereo not drawn)	5.9	-3.1	5.8	-0.5	4.1
CCN(CC)C(=O)Cn1c(=O)n(Cc2ccc(C(=O)NCc3ccccc3Cl)cc2)c(=O)c2ccccc21	-0.1	-3.0	-15.1	-1.2	4.1
Cc1cccc2nc(Cn3c(=O)n(-c4ccc(Cl)cc4)c(=O)c4c5c(sc43)CCC5)cc(=O)n12	4.1	0.7	-5.4	1.6	0.6
Cc1ccc2nc(N3CCN(C(=O)c4ccc(F)cc4)CC3)c(C#N)cc2c1	-5.3	0.5	-46.4*	-0.1	-2.8
